For three compounds, AC50 and outcome results are on record in PubChem BioAssay (EPA / NIEHS).

Molecules are shown by their SMILES. The source made the active and inactive calls. Rule for the calls: active = hit-call score of the fitted dose curve at least 0.9, where 1 is the maximum; inactive = score below 0.9.

Read-out in test [1]: C-C motif chemokine 2 (Homo sapiens) (UniProt P13500)
As to the kind of experiment: BSK_KF3CT_MCP1: BioMAP Diversity Plus: KF3CT Assay for Monocyte Chemoattractant Protein 1 (MCP1/CCL2) Biomarker Activity (AID 2283073). The note with it: primary human keratinocytes with fibroblasts; actives raise or lower the signal. The gist of the method: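 Biomarker MCP-1 is measured by ELISA in primary human keratinocytes co-cultured with foreskin fibroblasts, 24 h after chemical treatment; DMSO serves as the negative control and activity baseline.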

Read-out in test [2]: Matrix Metallopeptidase 9 (MMP9), MMP9 (gene 4318)
Nature of the test: BSK_KF3CT_MMP9: BioMAP Diversity Plus: KF3CT Assay for Matrix Metallopeptidase 9 (MMP9) Biomarker Activity (AID 2283074).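 For AC50: MMP9 protein level quantified by ELISA in the co-culture.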 Conditions: primary human keratinocytes with fibroblasts; actives raise or lower the signal. The gist of the method: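 ELISA read-out of MMP-9 at 24 h post-dosing in a co-culture of human skin keratinocytes and foreskin fibroblasts. Gain or loss of signal was fitted in both directions against DMSO.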

Read-out in test [3]: urokinase plasminogen activator (uPA), PLAU (gene 5328)
Nature of the test: BSK_KF3CT_uPA: BioMAP Diversity Plus: KF3CT Assay for urokinase plasminogen activator (uPA) Biomarker Activity (AID 2283075). The note with it: primary human keratinocytes with fibroblasts; actives raise or lower the signal. The gist of the method:
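Skin co-culture (keratinocytes + foreskin fibroblasts), human primary; 24 h post-dose; uPA by ELISA; gain/loss fit vs DMSO baseline.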

Read-out in test [4]: CD40, CD40 (gene 958)
As to the kind of experiment: BSK_LPS_CD40: BioMAP Diversity Plus: LPS Assay for CD40 Biomarker Activity (AID 2283076). Conditions: primary human HUVEC with PBMC; actives raise or lower the signal. Put shortly: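 Using a multiplexed primary human co-culture (umbilical vein endothelium plus PBMC), CD40 was read by ELISA 24 h after dosing, with cytotoxicity tracked by sulforhodamine B staining of parallel cultures and activity fitted bidirectionally versus DMSO.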

Read-out in test [5]: E-selectin (Homo sapiens) (UniProt P16581)
Nature of the test: BSK_LPS_Eselectin: BioMAP Diversity Plus: LPS Assay for Eselectin Biomarker Activity (AID 2283077). Conditions: primary human HUVEC with PBMC; actives raise or lower the signal. Put shortly: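 Dose chemical onto LPS-driven HUVEC/PBMC co-culture; after 24 h, run ELISA for E-selectin; fit up- and down-going responses relative to DMSO control.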

Read-out in test [6]: Interleukin-8 (IL8), CXCL8 (gene 3576)
As to the kind of experiment: BSK_LPS_IL8: BioMAP Diversity Plus: LPS Assay for Interleukin-8 (IL8) Biomarker Activity (AID 2283078). Conditions: primary human HUVEC with PBMC; actives raise or lower the signal. Put shortly:
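In this LPS system, chemical-treated human umbilical vein endothelium/PBMC co-cultures were harvested at 24 h for IL-8 ELISA.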

Read-out in test [7]: Interleukin-1 alpha (IL1a), IL1A (gene 3552)
Nature of the test: BSK_LPS_IL1a: BioMAP Diversity Plus: LPS Assay for Interleukin-1 alpha (IL1a) Biomarker Activity (AID 2283080). The note with it: primary human HUVEC with PBMC; actives raise or lower the signal. Put shortly: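 Primary human HUVEC and PBMC co-culture stimulated with LPS is dosed and harvested at 24 h. Both increases and decreases in ELISA-measured IL-1a are scored relative to DMSO.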

Read-out in test [8]: Monocyte Chemoattractant Protein-1 (MCP1), CCL2 (gene 6347)
Nature of the test: BSK_LPS_MCP1: BioMAP Diversity Plus: LPS Assay for Monocyte Chemoattractant Protein-1 (MCP1) Biomarker Activity (AID 2283081).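 For AC50: secreted MCP-1 protein quantified by ELISA in culture supernatant.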 The note with it: primary human HUVEC with PBMC; actives raise or lower the signal. Put shortly: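 Values derive from bidirectional fitting against DMSO of ELISA-measured MCP-1 in a human primary endothelial and mononuclear cell co-culture, 24 h after chemical addition under LPS activation.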

Test [9] is described as follows: BSK_LPS_PGE2: BioMAP Diversity Plus: LPS Assay for Prostaglandin E2 (PGE2) Biomarker Activity (AID 2283082). Conditions: primary human HUVEC with PBMC; actives raise or lower the signal. Put shortly:
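PGE2 release measured by ELISA in an LPS-activated co-culture of human umbilical vein endothelial cells and peripheral blood mononuclear cells, read at 24 h post-dosing. DMSO served as baseline for bidirectional curve fitting.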

Read-out in test [10]: Macrophage colony-stimulating factor (MCSF), CSF1 (gene 1435)
Nature of the test: BSK_LPS_MCSF: BioMAP Diversity Plus: LPS Assay for Macrophage colony-stimulating factor (MCSF) Biomarker Activity (AID 2283083). Conditions: primary human HUVEC with PBMC; actives raise or lower the signal. The gist of the method: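 Bidirectional fit versus DMSO of ELISA-measured M-CSF in co-cultured human umbilical vein endothelial cells and PBMC, sampled 24 h after dosing.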

Read-out in test [11]: Tissue Factor, F3 (gene 2152)
Nature of the test: BSK_LPS_TissueFactor: BioMAP Diversity Plus: LPS Assay for Tissue Factor Biomarker Activity (AID 2283084). The note with it: primary human HUVEC with PBMC; actives raise or lower the signal. Put shortly:
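Read-out: CD142 ELISA, 24 h. System: LPS-driven human endothelial/PBMC co-culture. Analysis: up- or down-signal fitted against DMSO.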

Read-out in test [12]: Vascular cell adhesion molecule 1 (VCAM1), VCAM1 (gene 7412)
Nature of the test: BSK_LPS_VCAM1: BioMAP Diversity Plus: LPS Assay for Vascular cell adhesion molecule 1 (VCAM1) Biomarker Activity (AID 2283086). Conditions: primary human HUVEC with PBMC; actives raise or lower the signal. The gist of the method: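 VCAM-1 quantified by ELISA in an LPS-activated co-culture of human endothelial cells and peripheral blood mononuclear cells, read 24 h post-treatment. Fitted in both directions versus DMSO; parallel SRB staining flags overt cytotoxicity.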

Read-out in the next test: CD38, CD38 (gene 952)
Nature of the test: BSK_SAg_CD38: BioMAP Diversity Plus: SAg Assay for CD38 Biomarker Activity (AID 2283087). Conditions: primary human HUVEC with PBMC; actives raise or lower the signal. Put shortly:
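CD38 quantified by ELISA (fluorescence) in a superantigen-activated endothelial cell–PBMC co-culture at 24 h post-dose. Activity fitted in both directions relative to DMSO; parallel SRB and Alamar Blue cytotoxicity read-outs.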

Read-out in test [13]: CD40, CD40 (gene 958)
As to the kind of experiment: BSK_SAg_CD40: BioMAP Diversity Plus: SAg Assay for CD40 Biomarker Activity (AID 2283088). Conditions: primary human HUVEC with PBMC; actives raise or lower the signal. The gist of the method:
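Endpoint derived by fitting increases or decreases versus DMSO controls. CD40 is detected by fluorescence ELISA in a human vascular co-culture of endothelium and PBMC at 24 h.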

Read-out in another test: CD69, CD69 (gene 969)
As to the kind of experiment: BSK_SAg_CD69: BioMAP Diversity Plus: SAg Assay for CD69 Biomarker Activity (AID 2283089).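 For AC50: cell surface CD69 protein quantified by ELISA with fluorescence detection.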 Conditions: primary human HUVEC with PBMC; actives raise or lower the signal. Put shortly: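 Primary human vascular co-culture (umbilical vein endothelium with peripheral blood mononuclear cells) exposed to test chemical for 24 h. CD69 levels quantified by fluorescence ELISA; DMSO served as negative control for bidirectional fitting.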

Read-out in test [14]: Monocyte Chemoattractant Protein-1 (MCP1), CCL2 (gene 6347)
As to the kind of experiment: BSK_SAg_MCP1: BioMAP Diversity Plus: SAg Assay for Monocyte Chemoattractant Protein-1 (MCP1) Biomarker Activity (AID 2283090). Conditions: primary human HUVEC with PBMC; actives raise or lower the signal. Put shortly:
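Values derive from bidirectional fitting of ELISA-measured MCP1 against DMSO controls. Readings were taken 24 h after dosing human vascular endothelial cells co-cultured with peripheral blood mononuclear cells under superantigen stimulation.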

Read-out in test [15]: E-selectin (Homo sapiens) (UniProt P16581)
As to the kind of experiment: BSK_SAg_Eselectin: BioMAP Diversity Plus: SAg Assay for Eselectin Biomarker Activity (AID 2283091). Conditions: primary human HUVEC with PBMC; actives raise or lower the signal. The gist of the method: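 Endpoint values derive from bidirectional fitting relative to DMSO, using ELISA-measured E-selectin in a human vascular co-culture (umbilical vein endothelium plus PBMC) sampled 24 h after dosing.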

Read-out in test [16]: Monokine induced gamma interferon (MIG), CXCL9 (gene 4283)
Nature of the test: BSK_SAg_MIG: BioMAP Diversity Plus: SAg Assay for Monokine induced gamma interferon (MIG) Biomarker Activity (AID 2283092). Conditions: primary human HUVEC with PBMC; actives raise or lower the signal. Put shortly: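 Endothelial cells and PBMC were co-cultured, exposed to test chemicals, and sampled 24 h later. MIG was measured by ELISA, and responses were fitted in both directions relative to DMSO.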

Read-out in test [17]: Tumor necrosis factor (Homo sapiens) (UniProt P01375)
As to the kind of experiment: BSK_LPS_TNFa: BioMAP Diversity Plus: LPS Assay for Tumour Necrosis Factor alpha (TNFa) Biomarker Activity (AID 2283085). Conditions: primary human HUVEC with PBMC; actives raise or lower the signal. The gist of the method:
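TNFa was quantified by ELISA in LPS-activated co-cultures of human endothelial cells and PBMC, 24 h post-dosing. Both increases and decreases versus DMSO were fitted.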

E-selectin (Homo sapiens), sequence (P16581 whole entry, looked up): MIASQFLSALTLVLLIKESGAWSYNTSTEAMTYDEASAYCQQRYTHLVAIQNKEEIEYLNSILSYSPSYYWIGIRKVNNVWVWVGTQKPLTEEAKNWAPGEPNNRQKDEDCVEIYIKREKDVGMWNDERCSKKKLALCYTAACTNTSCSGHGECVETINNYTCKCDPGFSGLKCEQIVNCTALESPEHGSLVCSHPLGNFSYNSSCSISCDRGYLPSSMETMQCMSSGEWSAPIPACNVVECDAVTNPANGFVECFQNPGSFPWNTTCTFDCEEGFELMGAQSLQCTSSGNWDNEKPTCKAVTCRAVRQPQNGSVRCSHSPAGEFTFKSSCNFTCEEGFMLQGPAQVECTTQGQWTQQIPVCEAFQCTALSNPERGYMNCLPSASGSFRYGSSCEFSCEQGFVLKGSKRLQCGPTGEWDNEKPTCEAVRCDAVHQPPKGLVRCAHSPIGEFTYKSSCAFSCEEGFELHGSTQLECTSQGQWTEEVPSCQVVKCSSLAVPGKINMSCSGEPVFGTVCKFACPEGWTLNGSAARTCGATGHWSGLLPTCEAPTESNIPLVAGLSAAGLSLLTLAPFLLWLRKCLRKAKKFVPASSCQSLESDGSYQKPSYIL
Tumor necrosis factor (Homo sapiens), sequence (P01375 whole entry, looked up): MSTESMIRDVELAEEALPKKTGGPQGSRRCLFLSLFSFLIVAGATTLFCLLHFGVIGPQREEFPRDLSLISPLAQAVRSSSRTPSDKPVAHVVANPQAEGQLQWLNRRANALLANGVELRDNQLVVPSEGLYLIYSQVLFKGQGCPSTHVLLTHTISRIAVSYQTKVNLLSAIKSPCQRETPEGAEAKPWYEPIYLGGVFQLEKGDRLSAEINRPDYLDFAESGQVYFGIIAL

By AC50 is commonly meant the concentration at which the activity in the assay is half-maximal. Turning to `CCc1nn(C2CCCCC2)c2cc(C3(C#N)CCC(C(=O)O)CC3)ccc12` (centres undefined), the AC50 was 20 µM (active) in test [1]; 8.4 µM (active) in test [2]; 11.3 µM (active) in test [3]; 2.51 µM (active) with CD40, CD40 (gene 958) [4]; 16.1 µM (active) in test [5]; 20 µM (active) in [6]. Also, the AC50 is 1.15 µM (active) in test [7]; 10.1 µM (active) in test [8]; 1.85 µM (active) in test [10]; 2.43 µM (active) in [12]; 20 µM (active) with CD38, CD38 (gene 952); 10.6 µM (active) with CD40, CD40 (gene 958) [13]. The AC50 with CD69, CD69 (gene 969) was 5.47 µM (active); in test [14], 4.61 µM (active); in test [15], 1.78 µM (active); in test [16] it was 28 µM (active). The outcome in test [9] and in test [11] was inactive.

Consider `OC1CCC(C2CCCCC2)CC1` (centres undefined), for which the outcome is “inactive” in test [1]; “inactive” in test [2]; “inactive” in test [3]; “inactive” with CD40, CD40 (gene 958) [4]; “inactive” in test [5]; “inactive” in test [6]. For the same compound, the outcome in test [7], in test [8], in [9], in test [10], in test [11] and in test [12] was inactive. For the same compound, the outcome in the test with CD38, CD38 (gene 952) is “inactive”; with CD40, CD40 (gene 958) [13], “inactive”; in the test with CD69, CD69 (gene 969), “inactive”; in test [14], “inactive”; in [15] it was “inactive”; in test [16], “inactive”.

For the compound `O=c1c(-c2ccc(O)cc2)coc2cc(O)ccc12`, the outcome in test [1] was “inactive”; in test [3], “inactive”; in the test with CD40, CD40 (gene 958) [4] it was “inactive”; in test [5], “inactive”; in [6] it was “inactive”; in [7], “inactive”. Moreover, the outcome is “inactive” in test [10]; “inactive” in test [17]; “inactive” with CD38, CD38 (gene 952); “inactive” with CD40, CD40 (gene 958) [13]; “inactive” with CD69, CD69 (gene 969); “inactive” in test [14]. Also, the outcome in test [15] and in test [16] was inactive. Besides, the AC50 in test [2] was 20 µM (active); in test [8], 20 µM (active); in test [11], 26.5 µM (active); in test [12], 20 µM (active).
